From PMC7862700, “An all-to-all approach to the identification of sequence-specific readers for epigenetic DNA modifications on cytosine”

Columns and labels:
Experiment in all cases: DAPPL (digital affinity profiling via proximity ligation, sequencing); 10 mM Tris-HCl pH 7.5, 50 mM NaCl, 1 mM DTT, 4% glycerol, room temperature, 30 min; GST-TFs on glutathione beads, 16-mer random dsDNA library, 0.1% formaldehyde crosslink after washing; high values mean tight binding
Details in all cases: protein: recombinant; tags: N-terminal GST; dsDNA, one strand shown
[1] = biological target: T1, FLI1 (Homo sapiens, UniProt Q01543 1-452)
T1 sequence: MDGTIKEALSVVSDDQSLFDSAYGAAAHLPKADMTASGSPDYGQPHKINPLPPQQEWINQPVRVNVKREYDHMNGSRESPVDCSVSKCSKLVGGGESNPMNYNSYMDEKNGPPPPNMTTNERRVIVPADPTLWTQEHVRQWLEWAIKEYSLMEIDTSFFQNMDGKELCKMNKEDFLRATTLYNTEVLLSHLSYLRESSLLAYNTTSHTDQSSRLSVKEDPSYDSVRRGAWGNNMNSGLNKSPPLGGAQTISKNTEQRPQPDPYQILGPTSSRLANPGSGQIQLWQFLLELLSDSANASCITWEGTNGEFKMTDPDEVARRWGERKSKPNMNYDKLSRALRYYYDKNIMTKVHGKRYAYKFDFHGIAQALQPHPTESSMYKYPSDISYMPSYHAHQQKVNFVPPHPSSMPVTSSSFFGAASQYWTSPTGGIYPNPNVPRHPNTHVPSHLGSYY
In short: (§1)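 Human transcription factors fused to GST were expressed in yeast, captured on glutathione beads, given DNA barcodes and pooled with a GST-only negative control. Pools were incubated with 200 nmole of a 16-mer random double-stranded DNA library in Tris/NaCl/DTT/glycerol buffer at room temperature for 30 min. They were then washed, crosslinked with 0.1% formaldehyde, proximity-ligated (BsaI/T4 ligase, 1 h, 37 °C), PCR-amplified and sequenced on an Illumina NextSeq500. Binding signal is each 6-mer's read frequency for a factor divided by its frequency for the GST control.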

[2] = biological target: T2, ELK1 (Homo sapiens, UniProt P19419 1-428)
T2 sequence: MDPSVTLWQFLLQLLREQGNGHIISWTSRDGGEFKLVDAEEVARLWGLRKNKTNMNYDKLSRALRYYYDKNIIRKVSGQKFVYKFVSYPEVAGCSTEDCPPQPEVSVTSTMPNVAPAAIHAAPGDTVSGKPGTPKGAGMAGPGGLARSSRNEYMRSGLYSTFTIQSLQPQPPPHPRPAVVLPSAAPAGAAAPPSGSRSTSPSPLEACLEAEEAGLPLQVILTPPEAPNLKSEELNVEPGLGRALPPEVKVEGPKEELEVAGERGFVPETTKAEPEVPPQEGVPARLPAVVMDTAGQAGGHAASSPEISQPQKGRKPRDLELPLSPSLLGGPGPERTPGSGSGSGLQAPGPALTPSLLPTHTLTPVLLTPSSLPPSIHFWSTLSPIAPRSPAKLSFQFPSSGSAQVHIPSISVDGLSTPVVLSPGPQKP
In short: as §1

[3] = biological target: T3, GABPA (Homo sapiens, UniProt Q06546 1-454)
T3 sequence: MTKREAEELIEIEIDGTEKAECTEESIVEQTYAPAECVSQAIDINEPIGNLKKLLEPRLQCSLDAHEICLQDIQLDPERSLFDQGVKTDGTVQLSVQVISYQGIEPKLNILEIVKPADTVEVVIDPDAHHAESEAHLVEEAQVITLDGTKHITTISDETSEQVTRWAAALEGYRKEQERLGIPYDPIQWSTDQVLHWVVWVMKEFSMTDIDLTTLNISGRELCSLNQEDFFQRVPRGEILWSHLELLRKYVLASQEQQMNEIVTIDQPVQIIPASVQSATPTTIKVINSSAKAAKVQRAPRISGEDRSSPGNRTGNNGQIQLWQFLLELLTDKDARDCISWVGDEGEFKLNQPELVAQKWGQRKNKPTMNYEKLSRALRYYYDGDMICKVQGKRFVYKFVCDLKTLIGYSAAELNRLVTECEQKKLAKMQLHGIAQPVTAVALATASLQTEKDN
In short: as §1

[4] = biological target: T4, ERG (Homo sapiens, UniProt P11308 1-479)
T4 sequence: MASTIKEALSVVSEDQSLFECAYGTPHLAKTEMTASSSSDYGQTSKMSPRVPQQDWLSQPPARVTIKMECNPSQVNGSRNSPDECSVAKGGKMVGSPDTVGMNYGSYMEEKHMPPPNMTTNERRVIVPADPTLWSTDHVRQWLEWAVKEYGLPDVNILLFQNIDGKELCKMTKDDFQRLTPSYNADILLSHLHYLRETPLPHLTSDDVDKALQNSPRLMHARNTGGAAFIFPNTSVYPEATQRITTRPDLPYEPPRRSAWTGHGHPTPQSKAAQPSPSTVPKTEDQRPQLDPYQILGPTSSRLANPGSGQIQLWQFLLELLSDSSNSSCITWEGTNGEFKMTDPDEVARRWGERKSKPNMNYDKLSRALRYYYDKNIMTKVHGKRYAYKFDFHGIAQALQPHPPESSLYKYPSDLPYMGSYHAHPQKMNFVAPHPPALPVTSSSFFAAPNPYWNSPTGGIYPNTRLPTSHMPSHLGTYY
In short: as §1

[5] = biological target: ELF1 (Homo sapiens, UniProt P32519 1-619)
In short: as §1

[6] = biological target: T5, EHF (Homo sapiens, UniProt Q9NZC4 1-300)
T5 sequence: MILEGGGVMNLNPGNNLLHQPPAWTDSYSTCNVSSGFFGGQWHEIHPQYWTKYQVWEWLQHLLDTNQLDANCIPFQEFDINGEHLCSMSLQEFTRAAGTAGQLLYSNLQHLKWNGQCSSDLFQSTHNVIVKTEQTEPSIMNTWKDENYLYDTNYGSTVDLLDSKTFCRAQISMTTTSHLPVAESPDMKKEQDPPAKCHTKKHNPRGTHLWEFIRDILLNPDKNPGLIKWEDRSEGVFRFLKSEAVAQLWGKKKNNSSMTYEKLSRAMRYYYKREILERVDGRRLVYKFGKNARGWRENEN
In short: as §1

[7] = biological target: SPI1 (Homo sapiens, UniProt P17947 1-270)
In short: as §1

[8] = biological target: SPIB (Homo sapiens, UniProt Q01892 1-262)
In short: as §1

[9] = biological target: T6, ELK3 (Homo sapiens, UniProt P41970 1-407)
T6 sequence: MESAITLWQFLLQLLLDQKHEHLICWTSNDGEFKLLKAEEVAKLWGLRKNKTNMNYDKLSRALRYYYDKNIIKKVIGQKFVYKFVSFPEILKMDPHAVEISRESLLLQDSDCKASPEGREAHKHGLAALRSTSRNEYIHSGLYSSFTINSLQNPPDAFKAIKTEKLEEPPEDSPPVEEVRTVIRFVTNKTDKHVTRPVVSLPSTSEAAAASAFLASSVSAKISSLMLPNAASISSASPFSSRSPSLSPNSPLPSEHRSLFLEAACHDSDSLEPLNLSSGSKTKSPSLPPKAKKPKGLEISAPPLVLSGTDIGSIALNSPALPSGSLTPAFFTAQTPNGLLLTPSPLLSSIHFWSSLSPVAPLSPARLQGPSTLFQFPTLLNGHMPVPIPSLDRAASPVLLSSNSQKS
In short: as §1

[10] = biological target: T7, FEV (Homo sapiens, UniProt Q99581 1-238)
T7 sequence: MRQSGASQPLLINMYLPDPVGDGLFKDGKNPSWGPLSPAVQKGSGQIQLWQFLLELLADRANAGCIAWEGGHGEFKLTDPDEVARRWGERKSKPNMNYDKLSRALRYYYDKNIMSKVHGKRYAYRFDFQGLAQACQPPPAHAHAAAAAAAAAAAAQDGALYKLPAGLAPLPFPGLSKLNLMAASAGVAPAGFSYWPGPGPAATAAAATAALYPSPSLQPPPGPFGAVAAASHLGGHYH
In short: as §1

[11] = biological target: ETV5 (Homo sapiens, UniProt P41161 1-510)
In short: as §1

[12] = biological target: T8, SPIC (Homo sapiens, UniProt Q8N5J4 1-248)
T8 sequence: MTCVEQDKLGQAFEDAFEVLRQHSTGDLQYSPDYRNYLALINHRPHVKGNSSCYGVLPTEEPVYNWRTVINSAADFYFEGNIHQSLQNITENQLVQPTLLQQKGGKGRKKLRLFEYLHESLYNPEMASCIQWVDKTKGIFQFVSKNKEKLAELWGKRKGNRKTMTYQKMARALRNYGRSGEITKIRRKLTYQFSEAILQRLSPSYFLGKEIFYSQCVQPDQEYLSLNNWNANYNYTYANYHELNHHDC
In short: as §1

[13] = biological target: ELF4 (Homo sapiens, UniProt Q99607 1-663)
In short: as §1

[14] = biological target: T9, ELK4 (Homo sapiens, UniProt P28324-2 1-405)
T9 sequence: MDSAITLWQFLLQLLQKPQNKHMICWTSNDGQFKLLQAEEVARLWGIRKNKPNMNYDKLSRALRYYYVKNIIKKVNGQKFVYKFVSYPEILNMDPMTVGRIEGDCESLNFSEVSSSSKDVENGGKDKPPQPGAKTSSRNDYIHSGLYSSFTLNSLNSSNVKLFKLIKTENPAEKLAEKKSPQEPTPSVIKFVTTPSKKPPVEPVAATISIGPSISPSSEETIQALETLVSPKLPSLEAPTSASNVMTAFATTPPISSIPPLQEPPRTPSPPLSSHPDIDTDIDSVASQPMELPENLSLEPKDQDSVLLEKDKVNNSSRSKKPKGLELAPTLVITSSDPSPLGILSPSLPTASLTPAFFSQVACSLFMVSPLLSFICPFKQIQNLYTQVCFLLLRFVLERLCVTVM
In short: as §1

[15] = biological target: T10, ETV2 (Homo sapiens, UniProt O00321 1-342)
T10 sequence: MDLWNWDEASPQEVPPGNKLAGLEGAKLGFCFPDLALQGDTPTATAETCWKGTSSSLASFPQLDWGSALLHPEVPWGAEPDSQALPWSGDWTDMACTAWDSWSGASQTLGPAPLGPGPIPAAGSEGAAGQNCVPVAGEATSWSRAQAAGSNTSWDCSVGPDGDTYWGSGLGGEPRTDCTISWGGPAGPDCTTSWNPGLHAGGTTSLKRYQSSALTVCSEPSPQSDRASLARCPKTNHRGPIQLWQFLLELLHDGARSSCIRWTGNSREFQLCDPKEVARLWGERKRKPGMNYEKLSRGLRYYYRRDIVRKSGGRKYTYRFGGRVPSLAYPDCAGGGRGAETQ
In short: as §1

[16] = biological target: T11, ELF3 (Homo sapiens, UniProt P78545 1-371)
T11 sequence: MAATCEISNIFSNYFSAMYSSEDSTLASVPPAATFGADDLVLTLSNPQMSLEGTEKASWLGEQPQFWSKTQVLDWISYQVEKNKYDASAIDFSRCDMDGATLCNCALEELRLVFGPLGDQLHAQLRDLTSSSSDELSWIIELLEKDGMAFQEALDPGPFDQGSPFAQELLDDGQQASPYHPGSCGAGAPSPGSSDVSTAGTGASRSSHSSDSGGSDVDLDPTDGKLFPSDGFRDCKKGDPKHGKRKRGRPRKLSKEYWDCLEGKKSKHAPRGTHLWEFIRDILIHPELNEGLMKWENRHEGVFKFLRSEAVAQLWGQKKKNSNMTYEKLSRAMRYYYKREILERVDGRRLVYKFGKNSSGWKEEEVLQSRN
In short: as §1

[17] = biological target: ETV1 (Homo sapiens, UniProt P50549 1-477)
In short: as §1

ETV5, sequence (P41161 whole entry): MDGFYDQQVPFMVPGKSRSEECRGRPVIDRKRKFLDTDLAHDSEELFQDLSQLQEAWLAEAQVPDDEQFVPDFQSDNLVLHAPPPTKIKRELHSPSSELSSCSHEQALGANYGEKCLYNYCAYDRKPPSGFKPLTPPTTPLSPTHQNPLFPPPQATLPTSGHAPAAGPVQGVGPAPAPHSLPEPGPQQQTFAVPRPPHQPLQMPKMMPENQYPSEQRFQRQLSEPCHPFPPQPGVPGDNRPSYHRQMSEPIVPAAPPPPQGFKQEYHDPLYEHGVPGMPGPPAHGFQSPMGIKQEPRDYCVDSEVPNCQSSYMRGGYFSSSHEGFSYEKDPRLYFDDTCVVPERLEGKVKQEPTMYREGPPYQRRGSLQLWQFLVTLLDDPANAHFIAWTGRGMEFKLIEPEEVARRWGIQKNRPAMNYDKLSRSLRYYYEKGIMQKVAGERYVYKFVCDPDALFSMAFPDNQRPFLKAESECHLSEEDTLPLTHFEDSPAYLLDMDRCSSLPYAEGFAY
ETV1, sequence (P50549 whole entry): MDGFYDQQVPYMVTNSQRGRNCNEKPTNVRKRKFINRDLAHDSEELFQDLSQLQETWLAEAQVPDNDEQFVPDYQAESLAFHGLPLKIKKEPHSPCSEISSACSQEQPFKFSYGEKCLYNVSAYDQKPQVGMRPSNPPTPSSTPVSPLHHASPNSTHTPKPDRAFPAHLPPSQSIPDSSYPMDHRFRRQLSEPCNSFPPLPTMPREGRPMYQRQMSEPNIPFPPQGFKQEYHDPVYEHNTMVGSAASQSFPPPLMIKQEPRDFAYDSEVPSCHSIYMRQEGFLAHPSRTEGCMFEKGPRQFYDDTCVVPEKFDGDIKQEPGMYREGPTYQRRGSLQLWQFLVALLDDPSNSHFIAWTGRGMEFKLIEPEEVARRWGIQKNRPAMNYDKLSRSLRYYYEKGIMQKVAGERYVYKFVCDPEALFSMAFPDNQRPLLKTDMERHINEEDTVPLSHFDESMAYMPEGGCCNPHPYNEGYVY
ELF4, sequence (Q99607 whole entry): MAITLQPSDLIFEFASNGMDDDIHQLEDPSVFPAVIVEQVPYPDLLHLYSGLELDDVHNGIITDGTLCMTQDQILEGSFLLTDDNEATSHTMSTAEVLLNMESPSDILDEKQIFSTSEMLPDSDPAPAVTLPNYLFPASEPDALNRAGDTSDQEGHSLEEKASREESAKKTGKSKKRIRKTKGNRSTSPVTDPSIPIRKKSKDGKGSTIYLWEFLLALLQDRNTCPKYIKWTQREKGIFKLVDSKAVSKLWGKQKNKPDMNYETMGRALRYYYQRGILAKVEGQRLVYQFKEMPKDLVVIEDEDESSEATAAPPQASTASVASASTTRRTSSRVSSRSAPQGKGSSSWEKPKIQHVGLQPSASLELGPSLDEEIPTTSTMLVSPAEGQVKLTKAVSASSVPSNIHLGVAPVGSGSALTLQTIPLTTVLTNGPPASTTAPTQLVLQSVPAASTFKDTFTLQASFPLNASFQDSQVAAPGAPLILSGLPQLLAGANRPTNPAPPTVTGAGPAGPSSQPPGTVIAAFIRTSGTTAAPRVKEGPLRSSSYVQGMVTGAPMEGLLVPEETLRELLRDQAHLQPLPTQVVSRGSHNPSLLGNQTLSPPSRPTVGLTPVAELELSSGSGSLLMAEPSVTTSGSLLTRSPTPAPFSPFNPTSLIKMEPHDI
ELF1, sequence (P32519 whole entry): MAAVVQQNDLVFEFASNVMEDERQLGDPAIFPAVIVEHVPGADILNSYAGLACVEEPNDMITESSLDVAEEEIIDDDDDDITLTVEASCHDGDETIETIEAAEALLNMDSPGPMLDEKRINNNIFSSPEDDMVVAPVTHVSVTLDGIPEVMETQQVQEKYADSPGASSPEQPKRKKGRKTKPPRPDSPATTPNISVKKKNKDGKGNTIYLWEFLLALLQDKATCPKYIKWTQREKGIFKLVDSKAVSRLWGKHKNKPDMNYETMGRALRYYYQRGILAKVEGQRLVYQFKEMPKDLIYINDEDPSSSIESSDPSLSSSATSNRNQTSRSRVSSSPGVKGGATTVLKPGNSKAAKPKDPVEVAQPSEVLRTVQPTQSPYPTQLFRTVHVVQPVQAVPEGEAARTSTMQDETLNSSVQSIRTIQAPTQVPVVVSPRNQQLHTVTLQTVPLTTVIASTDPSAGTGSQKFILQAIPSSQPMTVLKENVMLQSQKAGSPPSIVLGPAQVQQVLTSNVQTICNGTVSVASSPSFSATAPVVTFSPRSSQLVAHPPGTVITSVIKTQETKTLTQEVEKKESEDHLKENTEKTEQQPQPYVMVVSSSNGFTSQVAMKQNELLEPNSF
SPIB, sequence (Q01892 whole entry): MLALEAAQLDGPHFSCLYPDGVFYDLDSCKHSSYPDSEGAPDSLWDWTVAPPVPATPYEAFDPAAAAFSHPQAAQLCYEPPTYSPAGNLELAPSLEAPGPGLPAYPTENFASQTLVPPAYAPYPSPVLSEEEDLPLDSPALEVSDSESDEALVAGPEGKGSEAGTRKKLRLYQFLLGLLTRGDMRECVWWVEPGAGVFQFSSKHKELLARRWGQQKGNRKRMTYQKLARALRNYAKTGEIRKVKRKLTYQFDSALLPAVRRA

Row | Sequence | binding signal [1] | binding signal [2] | binding signal [3] | binding signal [4] | binding signal [5] | binding signal [6] | binding signal [7] | binding signal [8] | binding signal [9] | binding signal [10] | binding signal [11] | binding signal [12] | binding signal [13] | binding signal [14] | binding signal [15] | binding signal [16] | binding signal [17]
1 | CGTCAC | 1.24 fold enrichment (6-mer frequency, TF over GST control) | 1.27 fold enrichment (6-mer frequency, TF over GST control) | 1.18 fold enrichment (6-mer frequency, TF over GST control) | 1.31 fold enrichment (6-mer frequency, TF over GST control) | 1.24 fold enrichment (6-mer frequency, TF over GST control) | 1.2 fold enrichment (6-mer frequency, TF over GST control) | 1.28 fold enrichment (6-mer frequency, TF over GST control) | 1.18 fold enrichment (6-mer frequency, TF over GST control) | 1.09 fold enrichment (6-mer frequency, TF over GST control) | 1.26 fold enrichment (6-mer frequency, TF over GST control) | 1.24 fold enrichment (6-mer frequency, TF over GST control) | 1.18 fold enrichment (6-mer frequency, TF over GST control) | 1.31 fold enrichment (6-mer frequency, TF over GST control) | 1.24 fold enrichment (6-mer frequency, TF over GST control) | 1.12 fold enrichment (6-mer frequency, TF over GST control) | 1.21 fold enrichment (6-mer frequency, TF over GST control) | 1.2 fold enrichment (6-mer frequency, TF over GST control)
2 | CACACG | 1.14 fold enrichment (6-mer frequency, TF over GST control) | 1.11 fold enrichment (6-mer frequency, TF over GST control) | 1.23 fold enrichment (6-mer frequency, TF over GST control) | 1.07 fold enrichment (6-mer frequency, TF over GST control) | 1.21 fold enrichment (6-mer frequency, TF over GST control) | 1.12 fold enrichment (6-mer frequency, TF over GST control) | 1.08 fold enrichment (6-mer frequency, TF over GST control) | 1.15 fold enrichment (6-mer frequency, TF over GST control) | 1.03 fold enrichment (6-mer frequency, TF over GST control) | 1.14 fold enrichment (6-mer frequency, TF over GST control) | 1.11 fold enrichment (6-mer frequency, TF over GST control) | 1.15 fold enrichment (6-mer frequency, TF over GST control) | 1.18 fold enrichment (6-mer frequency, TF over GST control) | 1.17 fold enrichment (6-mer frequency, TF over GST control) | 1.24 fold enrichment (6-mer frequency, TF over GST control) | 1.07 fold enrichment (6-mer frequency, TF over GST control) | 1.16 fold enrichment (6-mer frequency, TF over GST control)
